Data as given in PubChem BioAssay (NCI).
This is part of a sample that, as a whole, favours compounds with a hit. Of some 79,000 tested, about 15% had one in any assay. Cut-off read from the data, not from the text of the source: active = growth inhibition above about 70%; inactive = the rest.

Assays:
[1] = NCI Yeast Anticancer Drug Screen. Data for the rad50 strain (AID 155);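 note: 0% = growth of vehicle-only cultures of the same strain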; conditions: S. cerevisiae rad50 strain growth inhibition; at 50.0 µM; hits give high values
Summary of the method: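 Readout: growth inhibition relative to vehicle-treated cultures. Compound exposure was carried out in a genetically defined yeast strain deficient in DNA damage repair.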

[2] = NCI Yeast Anticancer Drug Screen. Data for the mec2-1 strain (AID 157); conditions: S. cerevisiae mec2-1 strain, at 50.0 µM, hits give high values
Summary of the method: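 Growth inhibition is read against vehicle-treated controls after compound exposure of the mec2-1 yeast strain, which is defective in DNA damage repair or cell cycle control.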

[3] = NCI Yeast Anticancer Drug Screen. Data for the sgs1 mgt1 strain (AID 161);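 note: 0% = growth of cultures given vehicle only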; conditions: S. cerevisiae sgs1 mgt1 strain, at 50.0 µM, hits give high values
Summary of the method: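 Compounds are added to genetically altered yeast, and growth is compared with cultures given vehicle alone to give percent inhibition.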

[4] = NCI Yeast Anticancer Drug Screen. Data for the cln2 rad14 strain (AID 165);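 note: 0% = growth equal to vehicle treated cultures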; conditions: S. cerevisiae cln2 rad14 strain, at 50.0 µM, hits give high values
Summary of the method: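 Growth inhibition, relative to vehicle-treated controls, is the read-out. The test organism is a yeast strain with defined genetic alterations, cln2 rad14.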

[5] = NCI Yeast Anticancer Drug Screen. Data for the bub3 strain (AID 167); conditions: S. cerevisiae bub3 mutant strain, at 50.0 µM, hits give high values
Summary of the method: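 Readout: yeast growth inhibition, expressed relative to vehicle-only wells. The test organism is a mutant strain from a panel with lesions in DNA repair or checkpoint genes.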

[6] = NCI Yeast Anticancer Drug Screen. Data for the mlh1 rad18 strain (AID 175); conditions: S. cerevisiae mlh1 rad18 strain growth inhibition; at 50.0 µM; hits give high values
Summary of the method: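 Cells of a genetically altered yeast strain, deficient in DNA damage repair, were treated with compound. Their growth was then compared with that of vehicle-treated cultures to give inhibition.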

Measured: growth inhibition

CCCCN(Cc1ccccc1)C(=O)Nc1ccccc1
inactive: [1] 4.5% | [2] 30.1% | [3] 33.1% | [4] -8.1% | [5] 39% | [6] 1.2%

Cc1cc2c(C(C)C)c(O)c(O)c(C=Nc3ccc(N=Nc4ccccc4)cc3)c2c(O)c1-c1c(C)cc2c(C(C)C)c(O)c(O)c(C=Nc3ccc(N=Nc4ccccc4)cc3)c2c1O
inactive: [1] -4.7% | [2] 0.4% | [3] -6.3% | [4] -21.8% | [5] -3.35% | [6] -4.65%

CC[N+](CC)(CC)CCO
inactive: [1] -11.6% | [2] -23.6% | [3] -10.9% | [4] 20.7% | [5] -11.5% | [6] -18.5%

C=CCOc1cc2c(cc1C(C)c1ccc(OCC)cc1)OCO2 (stereo not given)
inactive: [1] 51.6% | [2] 14.8% | [3] -14.6% | [4] -19.4% | [5] -10.8% | [6] -32.3%

NC1=NC(c2ccccc2)C2=C(N1)C(=O)N(c1ccc(Br)cc1)C2 (stereo not given)
inactive: [1] 43.3% | [2] -7.75% | [3] -2.45% | [4] -12.3% | [5] 7.7% | [6] -2.65%

COc1ccc(OC)c(N=Nc2c(C)nc(N)nc2C)c1
inactive: [1] 11.3% | [2] 4.4% | [3] 7.85% | [4] -32.6% | [5] 19.6% | [6] 10.2%

O=S(=O)(O)c1cc(I)c(O)c2ncccc12
inactive: [1] 18.5% | [2] 1% | [3] -1.05% | [4] -67.8% | [5] 19.4% | [6] 45.4%

CC(C)=CCC/C(C)=C/CO
inactive: [1] -48.8% | [2] -27.8% | [3] -3.55% | [4] 35.1% | [5] -47.8% | [6] -14.2%

NC(CCC(=O)OCCn1c2ccccc2c2ccccc21)C(=O)O (stereo not given)
inactive: [1] -1.9% | [2] -2.4% | [3] 3.3% | [4] -2.1% | [5] 18.1% | [6] 3.95%

CCC(O)(CC)Cc1ccc(Cl)cc1
inactive: [1] -1% | [2] -9.55% | [3] -0.4% | [4] -12.2% | [5] -12.4% | [6] -6.65%

CC(=O)O[C@H]1CSC[C@@H](OC(C)=O)C1[N+](=O)[O-] (stereo not given in full)
inactive: [1] 37.5% | [2] 25.4% | [3] 17.7% | [4] 43.2% | [5] 18.8% | [6] 47.1%

CCOC(=O)/C(F)=C/c1cccc([N+](=O)[O-])c1
inactive: [1] 13.4% | [2] 8.8% | [3] -5.35% | [4] 10.1% | [5] 7.95% | [6] 19.8%

CCCC1C(C#N)(C#N)C(C#N)=C(N)C1(C)C(C)=O (stereo not given)
inactive: [1] 3.4% | [2] 6.8% | [3] -18.7% | [4] 0.4% | [5] -23.8% | [6] -34.9%

NC(=O)N/N=C/c1ccc(Cl)cc1Cl
inactive: [1] -3.7% | [2] -5.55% | [3] -8.25% | [4] -1.65% | [5] 4.8% | [6] -13.6%

CC#CCCC1CCCCNC1=O (stereo not given)
inactive: [1] 0.8% | [2] -16.9% | [3] 27.1% | [4] 12.1% | [5] 26.5% | [6] 3.7%

Cc1cc(Cl)c(C)c(C)c1O
inactive: [1] 22.6% | [2] 5.45% | [3] -20.2% | [4] 16.6% | [5] 1.25% | [6] 21.4%

CC(=O)OC1(C)N=NC2(CCCCC2)O1 (stereo not given)
inactive: [1] 3.45% | [2] -22.4% | [3] -37.1% | [4] 7.5% | [5] -12.1% | [6] -12.3%

CCCC(=O)NC(Nc1ccc(S(=O)(=O)Nc2ccc(OC)nn2)cc1)(C(F)(F)F)C(F)(F)F
inactive: [1] 1.55% | [2] -19.1% | [3] -0.6% | [4] 0.35% | [5] -16.8% | [6] -9.25%

CNCC(=O)Nc1ccc2c(c1)C(=O)c1ccc(NC(=O)CNC)cc1C2=O
inactive: [1] 11.5% | [2] 13.9% | [3] 19.4% | [4] -2.25% | [5] -11.9% | [6] 23.8%

[O-][n+]1cccc(CO)c1
inactive: [1] -17.9% | [2] -47.9% | [3] -25.1% | [4] 6.05% | [5] -15% | [6] -4.35%
